Source: PubChem BioAssay AID1159580 (chemical genetic matrix, 2015)
In all, about 5,500 compounds went through this assay and about 2,000 (36%) were called active. Not shown: some 18% with an inconclusive outcome. Cut-off read from the data, not from the text of the source: active = normalized growth mostly below about 0.91 (no sharp cut-off); inconclusive = no clear call, values can overlap the other calls; inactive = mostly above about 0.92. The list shows a part of the results.

Test: chemical genetic growth profiling, strain panel (AID 1159580);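 note: tested at 20 µM; growth read once vehicle control cultures reached saturation at 30 °C; 1 = growth at the plate median or of vehicle wells; lower values mean less growth of the strain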
Settings: growth OD

Measured: normalized growth

Cc1ccc2c(c1)CC[C@H]1CC(=O)CC[C@]21C
inactive: S. cerevisiae deletion strains, locus YKL009W, strain mrt4, active compounds read low 0.982 | S. cerevisiae deletion strains, locus YKL068W, active compounds read low 0.991 | S. cerevisiae deletion strains, locus YKL085W, strain MDH1 (second series), active compounds read low 0.973 | S. cerevisiae deletion strains, locus YKL085W, strain MDH1, active compounds read low 0.973 | S. cerevisiae deletion strains, locus YKL160W, strain elf1, active compounds read low 1.01 | S. cerevisiae deletion strains, locus YKL190W, strain CNB1, active compounds read low 0.997 | S. cerevisiae deletion strains, locus YKR001C, strain vps1, active compounds read low 0.953 | S. cerevisiae deletion strains, locus YKR026C, strain gcn3, active compounds read low 1.01 | S. cerevisiae deletion strains, locus YKR091W, strain srl3, active compounds read low 1 | S. cerevisiae deletion strains, locus YLL001W, strain dnm1, active compounds read low 0.999 | S. cerevisiae deletion strains, locus YLL026W, active compounds read low 1.01 | S. cerevisiae deletion strains, locus YLL041C, strain sdh2, active compounds read low 0.991 | S. cerevisiae deletion strains, locus YLR027C, strain aat2, active compounds read low 0.989 | S. cerevisiae deletion strains, locus YLR039C, strain RIC1, active compounds read low 0.925 | S. cerevisiae deletion strains, locus YLR058C, strain SHM2, active compounds read low 0.998 | S. cerevisiae deletion strains, locus YLR102C, strain apc9, active compounds read low 0.983 | S. cerevisiae deletion strains, locus YLR113W, strain HOG1, active compounds read low 0.975 | S. cerevisiae deletion strains, locus YLR221C, strain rsa3, active compounds read low 0.995 | S. cerevisiae deletion strains, locus YLR258W, strain gsy2, active compounds read low 1 | S. cerevisiae deletion strains, locus YLR262C, strain YPT6 (second series), active compounds read low 0.942 | S. cerevisiae deletion strains, locus YLR262C, strain YPT6, active compounds read low 0.917 | S. cerevisiae deletion strains, locus YLR268W, strain sec22, active compounds read low 1.01 | S. cerevisiae deletion strains, locus YLR320W, strain mms22, active compounds read low 0.977 | S. cerevisiae deletion strains, locus YLR330W, strain CHS5, active compounds read low 0.991 | S. cerevisiae deletion strains, locus YLR342W, strain FKS1 (second series), active compounds read low 0.94 | S. cerevisiae deletion strains, locus YLR342W, strain FKS1, active compounds read low 0.997 | S. cerevisiae deletion strains, locus YLR357W, strain rsc2, active compounds read low 1.01 | S. cerevisiae deletion strains, locus YLR370C, strain arc18, active compounds read low 1.02 | S. cerevisiae deletion strains, locus YLR371W, strain rom2, active compounds read low 0.972 | S. cerevisiae deletion strains, locus YLR384C, strain iki3, active compounds read low 1.01 | S. cerevisiae deletion strains, locus YLR418C, strain cdc73, active compounds read low 0.923 | S. cerevisiae deletion strains, locus YML016C, strain PPZ1, active compounds read low 0.984 | S. cerevisiae deletion strains, locus YML032C, strain rad52, active compounds read low 0.972 | S. cerevisiae deletion strains, locus YML120C, strain ndi1, active compounds read low 0.986 | S. cerevisiae deletion strains, locus YML124C, strain tub3, active compounds read low 0.98 | S. cerevisiae deletion strains, locus YMR058W, strain fet3, active compounds read low 1.01 | S. cerevisiae deletion strains, locus YMR078C, strain ctf18, active compounds read low 0.969 | S. cerevisiae deletion strains, locus YMR125W, strain sto1, active compounds read low 1 | S. cerevisiae deletion strains, locus YMR129W, active compounds read low 1.01 | S. cerevisiae deletion strains, locus YMR205C, strain PFK2, active compounds read low 1 | S. cerevisiae deletion strains, locus YMR223W, strain ubp8, active compounds read low 0.966 | S. cerevisiae deletion strains, locus YMR231W, strain pep5, active compounds read low 0.997 | S. cerevisiae deletion strains, locus YMR263W, strain SAP30, active compounds read low 1.01 | S. cerevisiae deletion strains, locus YMR307W, strain GAS1, active compounds read low 0.908 | S. cerevisiae deletion strains, locus YNL067W, strain RPL9B, active compounds read low 0.999 | S. cerevisiae deletion strains, locus YNL071W, strain lat1, active compounds read low 0.999 | S. cerevisiae deletion strains, locus YNL128W, strain TEP1, active compounds read low 1.01 | S. cerevisiae deletion strains, locus YNL153C, strain GIM3, active compounds read low 1.02 | S. cerevisiae deletion strains, locus YNL183C, strain NPR1, active compounds read low 0.907 | S. cerevisiae deletion strains, locus YNL209W, strain ssb2, active compounds read low 0.998 | S. cerevisiae deletion strains, locus YNL233W, strain BNI4, active compounds read low 0.979 | S. cerevisiae deletion strains, locus YNL248C, strain rpa49, active compounds read low 0.99 | S. cerevisiae deletion strains, locus YNL250W, strain rad50, active compounds read low 0.979 | S. cerevisiae deletion strains, locus YNL271C, strain bni1, active compounds read low 0.96 | S. cerevisiae deletion strains, locus YNL298W, strain CLA4, active compounds read low 0.987 | S. cerevisiae deletion strains, locus YNL322C, strain KRE1 (second series), active compounds read low 1 | S. cerevisiae deletion strains, locus YNL322C, strain KRE1, active compounds read low 1 | S. cerevisiae deletion strains, locus YNR049C, strain mso1, active compounds read low 1 | S. cerevisiae deletion strains, locus YNR052C, strain pop2, active compounds read low 0.976 | S. cerevisiae deletion strains, locus YOL006C, strain TOP1, active compounds read low 0.878 | S. cerevisiae deletion strains, locus YOL012C, strain htz1 1.46 | S. cerevisiae deletion strains, locus YOL147C, strain pex11, active compounds read low 0.981 | S. cerevisiae deletion strains, locus YOR001W, strain rrp6, active compounds read low 0.981 | S. cerevisiae deletion strains, locus YOR061W, strain CKA2, active compounds read low 0.998 | S. cerevisiae deletion strains, locus YOR069W, strain VPS5, active compounds read low 0.998 | S. cerevisiae deletion strains, locus YOR070C, strain gyp1, active compounds read low 1 | S. cerevisiae deletion strains, locus YOR080W, strain dia2, active compounds read low 0.994 | S. cerevisiae deletion strains, locus YOR083W, strain WHI5, active compounds read low 1 | S. cerevisiae deletion strains, locus YOR106W, strain vam3, active compounds read low 0.998 | S. cerevisiae deletion strains, locus YOR136W, strain idh2, active compounds read low 0.993 | S. cerevisiae deletion strains, locus YOR144C, strain elg1, active compounds read low 0.976 | S. cerevisiae deletion strains, locus YOR184W, strain ser1, active compounds read low 0.895 | S. cerevisiae deletion strains, locus YOR231W, strain MKK1, active compounds read low 0.981 | S. cerevisiae deletion strains, locus YOR265W, strain rbl2, active compounds read low 1 | S. cerevisiae deletion strains, locus YOR270C, strain vph1, active compounds read low 0.889 | S. cerevisiae deletion strains, locus YOR290C, strain snf2, active compounds read low 1.01 | S. cerevisiae deletion strains, locus YOR316C, strain cot1, active compounds read low 0.982 | S. cerevisiae deletion strains, locus YPL051W, strain arl3, active compounds read low 1.01 | S. cerevisiae deletion strains, locus YPL055C, strain LGE1, active compounds read low 0.99 | S. cerevisiae deletion strains, locus YPL078C, strain atp4, active compounds read low 0.993 | S. cerevisiae deletion strains, locus YPL106C, strain sse1, active compounds read low 1.03 | S. cerevisiae deletion strains, locus YPL240C, strain hsp82, active compounds read low 1 | S. cerevisiae deletion strains, locus YPL241C, strain CIN2, active compounds read low 0.993 | S. cerevisiae deletion strains, locus YPL256C, strain CLN2, active compounds read low 0.965 | S. cerevisiae deletion strains, locus YPR119W, strain clb2, active compounds read low 0.98 | S. cerevisiae deletion strains, locus YPR141C, strain kar3, active compounds read low 0.976 | S. cerevisiae deletion strains, locus YPR163C, strain tif3, active compounds read low 0.974 | S. cerevisiae deletion strains, locus YPR167C, strain met16, active compounds read low 0.982 | S. cerevisiae deletion strains, strain wtn01, active compounds read low 0.975 | S. cerevisiae strains, strain wild type, active compounds read low 0.994
active: S. cerevisiae deletion strains, locus YNL307C, strain MCK1, active compounds read low 0.889
